From PubChem BioAssay (NCI) come the findings set out here.

This is part of a sample that, as a whole, favours compounds with a hit. Of some 83,000 tested, about 20% had one in any assay.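 Each cell line was grown in a 96-well plate and treated with one concentration of compound for 48 hours. Values below 10 were considered active.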 Calls of active or inactive are those of the source.

Some test systems named below: BT-549 breast; MDA-MB-435 melanoma; SW-620 colon; MCF7 breast; HCT-116 colon; HCC-2998 colon; KM12 colon.
Holding throughout (assay): NCI-60 one-dose screen, 48 h (100 = growth as untreated, 0 = no growth, -100 = all killed)
Common to all, as to details: 10 µM unless noted

As to `c1ccc2c(c1)nc(-n1ccnc1)c1nc3ccccc3n12`, the growth is 45.5% (inactive) with BT-549 breast; 76.1% (inactive) with MDA-MB-435 melanoma; 65.7% (inactive) in the assay with SW-620 colon; 62.5% (inactive) in the assay with MCF7 breast; 52.5% (inactive) in the assay with HCT-116 colon; 76% (inactive) with HCC-2998 colon. Moreover, the growth in the assay on KM12 colon is 64.9% (inactive).
As for `O=C1C2=C(CCN(Cc3ccccc3)C2)N2CCN=C2N1Cc1ccc(C(F)(F)F)cc1`, the growth in the assay on BT-549 breast is 32% (inactive); in the assay on MDA-MB-435 melanoma it was 24.4% (inactive); in the assay with SW-620 colon, 37% (inactive); with MCF7 breast it was 21.2% (inactive); in the assay with HCT-116 colon, 23% (inactive); in the assay on HCC-2998 colon, 23.9% (inactive). For the same compound, the growth in the assay with KM12 colon is 39.4% (inactive).
In the case of `COc1ccc(/C=N/NC(=O)Cn2c(-c3ccc(S(C)(=O)=O)cc3)nc3cc(Cl)ccc32)cc1`, the growth is 43.1% (inactive) in the assay on BT-549 breast; -17.8% (active) in the assay on MDA-MB-435 melanoma; 30.5% (inactive) with SW-620 colon; 17.2% (inactive) in the assay on MCF7 breast; 11.8% (inactive) in the assay with HCT-116 colon; 19.4% (inactive) with HCC-2998 colon. Besides, the growth with KM12 colon is 13.3% (inactive).
As to `C#CC[C@H](N)C(=O)O`, the growth is 106% [20 µM] (inactive) with BT-549 breast; 102% [20 µM] (inactive) in the assay on MDA-MB-435 melanoma; 103% [20 µM] (inactive) with SW-620 colon; 91.7% [20 µM] (inactive) in the assay with MCF7 breast; 96.3% [20 µM] (inactive) in the assay on HCT-116 colon; 116% [20 µM] (inactive) with HCC-2998 colon. The growth in the assay on KM12 colon was 105% [20 µM] (inactive).
Regarding `Cc1cc(N(CCCNc2ccnc3cc(Cl)ccc23)Cc2ccccn2)nc(N2CCOCC2)n1`, the growth was 90.5% (inactive) in the assay with BT-549 breast; 111% (inactive) in the assay on MDA-MB-435 melanoma; 83.5% (inactive) with SW-620 colon; 87% (inactive) with MCF7 breast; 57.9% (inactive) in the assay with HCT-116 colon; 105% (inactive) in the assay with HCC-2998 colon. For the same compound, the growth in the assay on KM12 colon is 103% (inactive).
For the compound `Cn1cc(Nc2nccc(-c3ccc(N4CCCC4)c(C#N)c3)n2)cn1`, the growth with BT-549 breast was 37.7% (inactive); in the assay with MDA-MB-435 melanoma, 0.731% (active); in the assay with SW-620 colon, 14.2% (inactive); in the assay with MCF7 breast it was 27.3% (inactive); in the assay on HCT-116 colon, 11.5% (inactive); in the assay with HCC-2998 colon, 59.8% (inactive). The growth in the assay with KM12 colon is 31.6% (inactive).
As to `C=C1c2c(C)nn(-c3ccc(O)cc3)c2N(C)C23C[C@@H]1C1(C)c4c(C)nn(-c5ccc(O)cc5)c4N(C)C(C)(C[C@H]12)C3` (stereo partly drawn), the growth is 28.6% (inactive) in the assay with BT-549 breast; 18.7% (inactive) in the assay with MDA-MB-435 melanoma; 31.2% (inactive) in the assay on SW-620 colon; 5.99% (active) in the assay with MCF7 breast; 8.9% (active) with HCT-116 colon; 44.9% (inactive) with HCC-2998 colon. Further, the growth in the assay on KM12 colon was 21.2% (inactive).
As to `Cc1c(C(=O)O[C@H]2[C@@H]3[C@H](C)CC[C@H]3[C@]3(C)O[C@@]2(C2CCCCC2)C[C@H]3OC(=O)CO)ccc2ccccc12`, the growth with BT-549 breast is 33.4% (inactive); in the assay with MDA-MB-435 melanoma it was 39% (inactive); in the assay on SW-620 colon it was 18.7% (inactive); in the assay on MCF7 breast, 3.27% (active); in the assay on HCT-116 colon, 3.42% (active); in the assay on HCC-2998 colon it was 5.5% (active). Besides, the growth in the assay on KM12 colon was 27.9% (inactive).
Take `COc1ccc(/C(C)=C(\c2ccc(Cl)cc2)c2ccc(OCCN3CCCC3)cc2)cc1F`: the growth with BT-549 breast was 66.3% (inactive); in the assay with MDA-MB-435 melanoma it was 31.6% (inactive); in the assay on SW-620 colon, 13.3% (inactive); in the assay with MCF7 breast, 9.96% (active); in the assay with HCT-116 colon, 14.3% (inactive); in the assay with HCC-2998 colon, 18.6% (inactive). Moreover, the growth with KM12 colon is 7.85% (active).
As to `C=C1C(=O)O[C@H]2[C@H]1CC/C(COC(=O)/C=C\C(=O)NCc1ccc(Cn3c(=O)sn(CCCC)c3=O)cc1)=C\CC[C@@]1(C)O[C@@H]21`, the growth was -73.3% (active) in the assay with BT-549 breast; -73.9% (active) with MDA-MB-435 melanoma; -45.5% (active) with SW-620 colon; -43% (active) in the assay with MCF7 breast; -77.5% (active) in the assay with HCT-116 colon; -80.3% (active) with HCC-2998 colon. The growth with KM12 colon is -59.7% (active).
On to `COc1ccc(OC)c(C(=O)Nc2cccc(-c3cc(=O)c4ccccc4o3)c2)c1`, for which the growth in the assay on BT-549 breast was 88.2% (inactive); with MDA-MB-435 melanoma, 96.2% (inactive); in the assay on SW-620 colon it was 96.8% (inactive); with MCF7 breast, 92% (inactive); in the assay with HCT-116 colon, 88% (inactive); with HCC-2998 colon, 104% (inactive). Moreover, the growth in the assay with KM12 colon is 92.5% (inactive).
Consider `CCN1CCN(c2ccc(Nc3cc(-c4cccnc4Nc4c(Cl)c(OC)cc(OC)c4Cl)ncn3)cc2)CC1`, for which the growth is 60.1% (inactive) in the assay with BT-549 breast; 89.7% (inactive) in the assay on MDA-MB-435 melanoma; 55% (inactive) in the assay with SW-620 colon; 40.9% (inactive) in the assay with MCF7 breast; 71.9% (inactive) with HCT-116 colon; 75.6% (inactive) with HCC-2998 colon. The growth in the assay on KM12 colon is 73.9% (inactive).
For `C[C@@H]1CC[C@@H]2[C@@H]1[C@H](OC(=O)c1ccc3ccccc3c1)[C@]1(C3CCCCC3)C[C@@H](OC(=O)CO)[C@@]2(C)O1`, the growth in the assay with BT-549 breast is 0.366% (active); with MDA-MB-435 melanoma, 72.1% (inactive); with SW-620 colon, 65.1% (inactive); in the assay with MCF7 breast, 20.5% (inactive); in the assay on HCT-116 colon, 28.3% (inactive); in the assay with HCC-2998 colon, 51.3% (inactive). Further, the growth in the assay with KM12 colon is 54.2% (inactive).
On to `CCc1c(C(=O)N[C@@H]2c3cc(Cl)ccc3CC[C@@H]2O)[nH]c(C)c1C(C)=O`, for which the growth is 80.7% (inactive) in the assay on BT-549 breast; 97.4% (inactive) with MDA-MB-435 melanoma; 90.1% (inactive) in the assay on SW-620 colon; 85.3% (inactive) in the assay with MCF7 breast; 51% (inactive) in the assay on HCT-116 colon; 95.4% (inactive) in the assay with HCC-2998 colon. Further, the growth in the assay with KM12 colon was 71.6% (inactive).
As for `C=C1c2c(C)nn(-c3ccc(S(N)(=O)=O)cc3)c2N(C)C23CC1C1(C)c4c(C)nn(-c5ccc(S(N)(=O)=O)cc5)c4N(C)C(C)(CC12)C3` (stereo not drawn), the growth with BT-549 breast was 49.6% (inactive); in the assay with MDA-MB-435 melanoma, 32.9% (inactive); in the assay with SW-620 colon it was 39.2% (inactive); in the assay on MCF7 breast, 15.9% (inactive); in the assay on HCT-116 colon, 14.4% (inactive); in the assay with HCC-2998 colon, 47% (inactive). Also, the growth in the assay with KM12 colon is 33.1% (inactive).
Take `c1ccc(-c2oc3ccccc3c2-c2ccccc2)cc1`: the growth was 106% (inactive) in the assay with BT-549 breast; 99.5% (inactive) in the assay on MDA-MB-435 melanoma; 105% (inactive) in the assay with SW-620 colon; 115% (inactive) in the assay on MCF7 breast; 98.5% (inactive) in the assay on HCT-116 colon; 111% (inactive) with HCC-2998 colon. Besides, in the assay on KM12 colon, the growth was 104% (inactive).
Take `C/C(=N\NC(=O)Cn1c(-c2ccc(S(C)(=O)=O)cc2)nc2cc(Cl)ccc21)c1ccc(Cl)cc1`: the growth in the assay with BT-549 breast was 92.3% (inactive); with MDA-MB-435 melanoma it was 79.1% (inactive); in the assay with SW-620 colon, 92.2% (inactive); with MCF7 breast it was 62% (inactive); with HCT-116 colon, 80.5% (inactive); in the assay with HCC-2998 colon, 103% (inactive). In the assay on KM12 colon, the growth was 76.4% (inactive).
As to `CCCCOc1ccc(NC(=O)n2nc(N=NN(C)C)c3ccc(Cl)cc32)cc1`, the growth in the assay with BT-549 breast was 98.8% (inactive); with MDA-MB-435 melanoma, 106% (inactive); in the assay on SW-620 colon, 106% (inactive); in the assay on MCF7 breast it was 85.2% (inactive); with HCT-116 colon, 91.3% (inactive); with HCC-2998 colon, 113% (inactive). Moreover, the growth with KM12 colon is 110% (inactive).
In the case of `COc1ccc(Oc2nc(Nc3ccc(N4CCOCC4)nc3)ncc2NC(=O)c2cc(OC)cc(OC)c2)cc1`, the growth is 80.2% (inactive) with BT-549 breast; 32.7% (inactive) in the assay on MDA-MB-435 melanoma; 75.8% (inactive) with SW-620 colon; 63.8% (inactive) in the assay on MCF7 breast; 72.1% (inactive) in the assay on HCT-116 colon; 95.2% (inactive) in the assay with HCC-2998 colon. Also, in the assay with KM12 colon, the growth is 64% (inactive).
Take `CCC(C)NCc1ccccc1` (stereo not drawn): the growth was 95.2% (inactive) in the assay with BT-549 breast; 108% (inactive) in the assay with MDA-MB-435 melanoma; 101% (inactive) with SW-620 colon; 102% (inactive) with MCF7 breast; 91.8% (inactive) in the assay with HCT-116 colon; 102% (inactive) in the assay on HCC-2998 colon. In addition, the growth in the assay with KM12 colon was 100% (inactive).
`C=C1C(=O)O[C@H]2[C@H]1CC/C(Cn1cc(CNCCc3c[nH]c4ccc(Cl)cc34)nn1)=C\CC[C@@]1(C)O[C@@H]21`: the growth was 74.7% (inactive) in the assay on BT-549 breast; 68% (inactive) in the assay with MDA-MB-435 melanoma; 2.69% (active) with SW-620 colon; 42.9% (inactive) in the assay with MCF7 breast; 11.2% (inactive) in the assay on HCT-116 colon; 103% (inactive) in the assay on HCC-2998 colon. Besides, the growth in the assay on KM12 colon is 82.9% (inactive).
Regarding `Clc1cnc(Nc2ccc(OCCN3CCCC3)cc2)nc1NCc1ccco1`, the growth was 45.7% (inactive) in the assay on BT-549 breast; 34.5% (inactive) with MDA-MB-435 melanoma; 6.11% (active) in the assay on SW-620 colon; -0.965% (active) in the assay with MCF7 breast; 7.55% (active) in the assay on HCT-116 colon; 59.1% (inactive) in the assay on HCC-2998 colon. The growth in the assay on KM12 colon was 4.56% (active).
Take `COC(=O)c1ccc(CSc2nnc(-c3ccncc3)o2)cc1`: the growth in the assay with BT-549 breast was 104% (inactive); in the assay with MDA-MB-435 melanoma, 106% (inactive); in the assay on SW-620 colon it was 108% (inactive); in the assay on MCF7 breast it was 96.6% (inactive); with HCT-116 colon, 97.6% (inactive); in the assay on HCC-2998 colon, 110% (inactive). In the assay on KM12 colon, the growth was 109% (inactive).
With `COc1cc2oc(-c3cccc(C(=O)Nc4ccc(C#N)cc4)c3)cc(=O)c2c(O)c1OC`, the growth was 44.7% (inactive) with BT-549 breast; 68.3% (inactive) in the assay with MDA-MB-435 melanoma; 78% (inactive) with SW-620 colon; 48.5% (inactive) in the assay with MCF7 breast; 55.5% (inactive) in the assay with HCT-116 colon; 83.1% (inactive) in the assay with HCC-2998 colon. Besides, the growth in the assay on KM12 colon was 38.9% (inactive).
